# Reference: PubChem BioAssay (Tox21)
# “And” between values parts separate entries of the source, which are not always exact repeats. Equal entries are not always repeated. Records with an inconclusive call do not appear. A call without a number means that no potency is given here. Some structures have more than one record in an assay (separate samples or runs), and their calls can disagree. The source made the active and inactive calls. Calls follow the shape of the full dose curve.
# Assay: qHTS assay to identify small molecule agonists of H2AX - cell viability counter screen (AID 1224847); also: nearly all actives have a fitted effect of over 30% in size; as to activity change, negative = cytotoxicity: top concentration of the series differs between compounds
# Settings: CHO-K1 viability, CellTiter-Glo luminescence, 3 h; series mostly up to 70.9 µM
# From the text: National Center for Advancing Translational Sciences [NCATS]
# NIH Chemical Genomics Center [NCGC]
# U.S. Environmental Protection Agency [EPA]
# National Institutes of Environmental Health Sciences [NIEHS]
# National Toxicology Program [NTP]
# U.S. Food and Drug Administration [FDA]
# HTRF phospho-H2AX (Ser139) assay (Cisbio Bioassays, US) enables the quantitative detection of the histone variant H2AX when phosphorylated on serine 139. When double-stranded DNA breaks, either by ionizing radiation or endogenous physiological processes, H2AX becomes phosphorylated at Ser139. This phospho-Ser139 serves as a sensitive biomarker for the detection of such breaks, localizing the site of DNA repair. So, HTRF phospho-H2AX Ser139 is a pertinent assay to study genome stability, the cell cycle, DNA repair, and it serves as a biomarker for cancer, and to understand aging. Wild type CHO-K1 cells were used to identify the inducers of Phospho-H2AX Ser 139 from the Tox21 compound collections. Also cytotoxicity of the Tox21 10K compound library against the CHO-K1 cell line was tested by measuring the cell viability using CellTiter-Glo assay (Promega, Madison, WI).
# Tox21 Assay Protocol Summary:
# The CHO-K1 cells suspended in culture medium containing 10% FBS were dispensed at 1000 cells/ 3 ul/well in 1536-well white wall/solid bottom plates (Greiner Bio-One North America, NC) using a Multidrop Combi (Thermo Fisher Scientific Inc., Waltham, MA). After the assay plates were incubated at 37C overnight, 23 nl of compounds at 15 concentrations (from 5-48 columns) or positive control (from 1 to 4 columns) were transferred to the assay plates using a Pintool station (Wako, San Diego, CA) into each well resulting in a final DMSO concentration of 0.76%. After 3hr incubation at 37C, 3 uL/well CellTiter-Glo luminescent cell viability reagent (Promega Corporation, Madison, WI) was added using a Flying Reagent Dispenser (FRD) (Aurora Discovery, CA). After incubation at room temperature for 30 min, the luminescence intensity was read using a ViewLux plate reader (PerkinElmer, Waltham, MA).
# Potency is read from the fitted curve at half-maximal effect.
Structure (SMILES),Potency,"activity change, negative = cytotoxicity"
O=C1CCCC(=O)C1,inactive,–
COC(=O)c1ccc(C)cc1C1=NC(C)(C(C)C)C(=O)N1 (stereo not given),inactive,–
CCCCCCOC(=O)CCCCC(=O)OCCCCCC,inactive,–
COc1cc(C(=O)N2CCCCCCC2)cc(OC)c1OC,inactive,–
CCN(CC)CCOCCOC(=O)C1(c2ccccc2)CCCC1,inactive,–
O=C(CCCN1CCN(c2ccccn2)CC1)c1ccc(F)cc1,inactive,–
Nc1ccccc1S(=O)(=O)O,inactive,–
CN1CCCC1,inactive,–
COc1ccc2c(c1)c(CC(=O)OCC(=O)O)c(C)n2C(=O)c1ccc(Cl)cc1,inactive,–
OC(CCN1CCCCC1)(c1ccccc1)C1CC2C=CC1C2 (stereo not given),inactive,–
O=C(O)CCCc1ccccc1,inactive,–
C=C1CC[C@H]2C[C@@H]1C2(C)C,inactive,–
CC(C)(C)c1nnc(NS(=O)(=O)c2ccccc2)s1,inactive,–
O=C(O)CNC(=O)c1ccc([N+](=O)[O-])cc1,inactive,–
OC1CCCCC1c1ccccc1 (stereo not given),inactive,–
NCCCNCCSP(=O)(O)O,–,-5.36% [at 14 µM] (inactive)
CC(C)(O)C#CC(C)(C)O,inactive,–
C=CCCCCCCCCC=O,inactive,–
CCN(Cc1ccncc1)C(=O)C(CO)c1ccccc1 (stereo not given),inactive,–
NS(=O)(=O)c1cc(C(=O)O)cc(N2CCCC2)c1Oc1ccccc1,inactive,–

Structure (SMILES),Potency,"activity change, negative = cytotoxicity"
CC(C)(c1ccc(O)cc1)c1ccc(O)cc1,inactive and 103 µM (active),–
O=C(O)CCCl,inactive,–
CCO[Si](CCC1CCC2OC2C1)(OCC)OCC (stereo not given),inactive,–
CC(=O)OC/C=C(\C)CC/C=C(\C)CCC=C(C)C,inactive,–
C[C@H](NC(CCc1ccccc1)C(=O)O)C(=O)N1CCC[C@H]1C(=O)O (stereo not given in full),inactive,–
NS(=O)(=O)c1ccccc1Cl,inactive,–
COC(=O)CCSCCC(=O)OC,inactive,–
Cc1nc2c([nH]1)c(=O)n(C)c(=O)n2Cc1ccco1,inactive,–
COC(=O)[C@@H](N)Cc1ccc(O)c(O)c1,inactive,–
O=C(O)Cc1ccc(CCNS(=O)(=O)c2ccc(Cl)cc2)cc1,inactive,–
CCN(CC)CCNC(=O)c1cc(S(C)(=O)=O)ccc1OC,inactive,–
CO[Si](CCCOCC1CO1)(OC)OC (stereo not given),inactive,–
Cc1c(NC(C)C)c(=O)n(-c2ccccc2)n1C,inactive,–
CN1CCC(=C2c3ccccc3CC(=O)c3sccc32)CC1,inactive,–
Cc1c(O)cccc1O,inactive,–
NC(=O)c1ccc([N+](=O)[O-])cc1,inactive,–
Cc1ccc(C#N)cc1,inactive,–
COC(=O)CC(C)=O,inactive,–
CS(=O)(=O)O,inactive,–
C[C@H]1C[C@@H](O)CC(C)(C)C1,inactive,–
